Experimental data reported in article PMC5540273 (PLoS ONE, 2017).
“And” between values parts separate entries of the source, which are not always exact repeats. Equal entries are not always repeated. Where two headings read alike, the source gives them in different places.

Experiments:
KIT-autoinhibited = details: concentration: 1 μM, replicates: in singlicate, n = 1
KIT = details: concentration: 1 μM, replicates: in singlicate, n = 1
LATS1 = details: concentration: 1 μM, replicates: in singlicate, n = 1
LATS2 = details: concentration: 1 μM, replicates: in singlicate, n = 1
LCK = details: concentration: 1 μM, replicates: in singlicate, n = 1
LIMK1 = details: concentration: 1 μM, replicates: in singlicate, n = 1
LIMK2 = details: concentration: 1 μM, replicates: in singlicate; n = 1
LKB1 = tested on: T1, LKB1; details: concentration: 1 μM, replicates: in singlicate, n = 1
T1 construct: gene STK11

LOK = tested on: T2, LOK; details: concentration: 1 μM, replicates: in singlicate, n = 1
T2 construct: gene STK10

LRRK2 = details: concentration: 1 μM, replicates: in singlicate, n = 1
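Also: KINOMEscan kinase panel screen.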

Compound	%Inh (KIT-autoinhibited) [%]	%Inh (KIT) [%]	%Inh (LATS1) [%]	%Inh (LATS2) [%]	%Inh (LCK) [%]	%Inh (LIMK1) [%]	%Inh (LIMK2) [%]	%Inh (LKB1) [%]	%Inh (LOK) [%]	%Inh (LRRK2) [%]	%Inh (KIT-autoinhibited; 1 µM)	%Inh (KIT; 1 µM)	%Inh (LATS1; 1 µM)	%Inh (LATS2; 1 µM)	%Inh (LCK; 1 µM)	%Inh (LIMK1; 1 µM)	%Inh (LKB1; 1 µM)	%Inh (LOK; 1 µM)	%Inh (LRRK2; 1 µM)
COc1cc2c(cc1OCCN1CCN(C)CC1)ncc1c3ccc(C#N)cc3[nH]c21	71	83	0	20	57	0	0	29	33	98.8									
CN(C(=O)c1ccc(-c2cc(-c3c[nH]nc3-c3ccccn3)ccn2)cc1)C1CCOCC1 [GW810083]	0	0	0	2	0	0	0	16	0	0									
[2H]C([2H])(c1cccc(C(F)(F)F)c1C)n1ccn2c(=O)nc(N3CCOCC3)cc12 [GSK2336394]	0	14	11	0	25	15	0	0	0	0									
O=C(c1ccc(-c2cc(-c3c[nH]nc3-c3ccccn3)ccn2)cc1)N1CCOCC1 [GW812171]	29	0	0	0	0	0	0	0	28	0									
COC(=O)Nc1nc2cc(Oc3ccc(NC(=O)Nc4cc(F)ccc4F)cc3)ccc2[nH]1.Cl [GW701424]	30	100	0	0	57	0	0	0	98.4	0									
c1ccc(-c2n[nH]cc2-c2ccnc3ccccc23)nc1 [GW271431]	11	20	0	4	17	21	30	18	0	0									
Cc1c(Cn2c(C)nn3c(=O)cc(N4CCOC(C)C4)nc23)cccc1C(F)(F)F (stereo not shown) [GSK2344444]	4	1	0	0	20	0	11	0	0	25									
COc1ccc(S(=O)(=O)NC2CCN(c3cc(C)nc(Nc4cccc(C#N)c4)n3)CC2)cc1.O=C(O)C(F)(F)F [GSK1653539]	0	8	0	25	8	0	7	7	0	0									
Cc1nnc(-c2ccc3ncc(-c4ccc(S(C)=O)cc4)n3c2)o1 (stereo not shown)	7	59	17	13	0	0	0	3	0	3									
CNc1ncnc2[nH]ncc12 [SKF-18355]	20	18	0	0	6	0	0	38	0	0									
CCc1ccnc(/C=C/c2n[nH]c3cc(Sc4ccccc4C(=O)NC)ccc23)c1	96.9	100	9	0	5	0	0	0	23	23									
O=c1cc(N2CCOCC2)nc2n(Cc3cccc(Cl)c3Cl)c(C3CC3)nn12 [GSK2358994]	15	0	0	27	23	9	8	15	0	0									
Cl.Cl.Cl.Fc1ccc(-c2ncn(C3CCNCC3)c2-c2ccnc(Nc3ccccc3)n2)cc1 [SB-238039]							0				2% and 0%	12% and 0%	17% and 16%	0% and 12%	69% and 32%	13% and 0%	55% and 23%	35% and 2%	27% and 0%
O=C(Nc1n[nH]c2cc(-c3cccc(F)c3)ccc12)C1CC1 [SB-735464]	1	33	0	18	3	0	0	0	6	0									
N#Cc1ccc(-c2cc(-c3c[nH]nc3-c3ccccn3)ccn2)cc1 [GW693028]	5	6	0	0	0	16	3	0	0	44									
Fc1ccc(-c2ncn(CCCN3CCOCC3)c2-c2cccnc2)cc1 [SB-211743]	18	2	9	0	20	9	0	46	14	0									
